We go through 35 molecules from PubChem BioAssay (EPA / NIEHS).

Results filed as inconclusive are left out. The source made the active and inactive calls. The calls were made as follows: active = hit-call score of the fitted dose curve at least 0.9, where 1 is the maximum; inconclusive = response in the unintended direction; inactive = score below 0.9.

A short description of this test: ATG_XTT_Cytotoxicity: Cytotoxicity Assessment in the Attagene TRANS-FACTORIAL HepG2 Assay (AID 2283584).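 As to AC50: cells exposed to compound for 24 h before reading; active means loss of viability signal versus DMSO baseline.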 A digest of the protocol: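 Cells: human HepG2, transiently transfected with MRTU reporter constructs. Exposure 24 h. Readout: XTT, cell number. Baseline/neg ctrl DMSO; loss-of-signal scored.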
Regarding `COc1ccc([N+](=O)[O-])cc1O`, the molecule was called inactive. On the same count and under the same terms, under `Cc1cccc(OP(=O)(Oc2cccc(C)c2)Oc2cccc(C)c2)c1` stands “inactive”. The same measure, in the same setting: under `CN(C)CCN(C)C` stands “inactive”; under `OC(Cc1ccccc1Cl)(Cn1cncn1)C1(Cl)CC1` (stereo not given), “inactive”. As for `CCNc1nc(NCC)nc(SC)n1`, the molecule was classed as inactive. On to `CCCCC(CC)COC(=O)Cl` (stereo not given), for which the molecule was classed as inactive.

Regarding `CCOP(=S)(OCC)SCS(=O)(=O)C(C)(C)C`, the call was inactive. The same measure, in the same setting: then `COCCl`, with “inactive”; and `Cc1cc(C(F)(C(F)(F)F)C(F)(F)F)ccc1NC(=O)c1cccc(I)c1C(=O)NC(C)(C)CS(C)(=O)=O`, with “inactive”. Same read-out and setting: then `NNCCO`, with “inactive”; and `ClCc1ccccc1CCl`, with “inactive”. As usually defined, the AC50 is the concentration at which the activity in the assay is half-maximal. For the molecule `O=C1C=CC(=O)c2ccccc21`, the AC50 was 49.2 µM (active). As to `O=NN1CCOCC1`, the result was inactive. In the case of `BrCC(Br)c1ccccc1` (stereo not given), the molecule was called inactive. As for `CC(C)[N+](=O)[O-]`, the molecule was called inactive.

On to `OC(Cc1ccccc1Cl)(Cn1[nH]cnc1=S)C1(Cl)CC1` (stereo not given), for which the molecule was classed as inactive. The same measure, in the same setting: under `CCCSP(=S)(OCC)Oc1ccc(Cl)cc1Cl` (stereo not given) stands “inactive”; under `Brc1c(Br)c(Br)c(Oc2c(Br)c(Br)c(Br)c(Br)c2Br)c(Br)c1Br`, “inactive”.

As for `Nc1ccc(-c2ccccc2)cc1`, the outcome was inactive. The same measure, in the same setting: then `O=C(O)COc1cc(Cl)c(Cl)cc1Cl`, with “inactive”; and `CC(C)CP(=S)(S)CC(C)C`, with “inactive”; and `Cc1ccccc1OP(=O)(Oc1ccccc1)Oc1ccccc1`, with “inactive”. Same read-out and setting: then `CCOC(=O)c1ccccc1S(=O)(=O)NC(=O)Nc1nc(Cl)cc(OC)n1`, with “inactive”. In the case of `CC(c1ccccc1)(c1ccc(O)cc1)c1ccc(O)cc1`, the AC50 is 40.4 µM (active). For the molecule `O=C/C(Cl)=C(/Cl)C(=O)O`, the call was inactive. The same measure, in the same setting: then `CC[N+](CC)(CC)CC`, with “inactive”; and `CN(CCCC(O)c1cccnc1)N=O` (stereo not given), with “inactive”; and `C[C@]12CC[C@@H](O)C[C@@H]1CC[C@@H]1[C@@H]2CC[C@]2(C)C(=O)CC[C@@H]12`, with “inactive”. Same read-out and setting: under `CCOP(=O)(OCC)SCCSCC` stands “inactive”; under `C[N+](C)(C)Cc1ccccc1`, “inactive”; under `Fc1cccc(Cl)c1CCl`, “inactive”.

For `CCOCn1c(-c2ccc(Cl)cc2)c(C#N)c(Br)c1C(F)(F)F`, the call was inactive. The same measure, in the same setting: under `C=C(C)[C@@H]1CC=C(C=O)CC1` stands “inactive”; under `O=c1nc(O)n(Cl)c(=O)n1Cl`, “inactive”. On the same count and under the same terms, under `COCC(=O)N(c1c(C)cccc1C)[C@H](C)C(=O)OC` stands “inactive”.
